Experimental data taken from the supplement of paper PMC8253809.
Several values for one entry are separate records, joined by “and”; a condition that tells them apart may be missing. Equal entries are not always repeated.

Columns and labels:
Test in all cases: growth inhibition (% activity, log2 RLU normalised to DMSO / staurosporine); higher = more growth inhibition
Details in all cases: 33 µM
DIPGX29 = tested on: DIPGX29 (H3.3 K27M diffuse intrinsic pontine glioma line)
How it was run: (§1)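 The growth-inhibition value is the median over replicates. pHGG cell lines and H9-derived neural stem cells on Geltrex-coated 384-well plates received approved drugs by pin tool at a single final concentration of about 33 μM, in triplicate, for 7 days at 37 °C, 5% CO2. CellTiter-Glo luminescence was log2-transformed and normalised per plate to % activity between solvent and positive control wells.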

DIPGX37 = tested on: DIPGX37 (H3.3 K27M diffuse intrinsic pontine glioma line)
How it was run: as §1

DIPGX7 = tested on: DIPGX7 (H3.3 K27M diffuse intrinsic pontine glioma line)
How it was run: as §1

DIPGX9 = tested on: DIPGX9 (diffuse intrinsic pontine glioma line)
How it was run: as §1

HGGX39 = tested on: HGGX39 (paediatric high-grade glioma line)
How it was run: as §1

HGGX6 = tested on: HGGX6 (H3.3 G34R paediatric high-grade glioma line)
How it was run: as §1

HNSC = tested on: HNSC
How it was run: as §1

SUDIPGIV = tested on: SUDIPGIV (diffuse intrinsic pontine glioma line)
How it was run: as §1

SUDIPGVI = tested on: SUDIPGVI (diffuse intrinsic pontine glioma line)
How it was run: as §1

SUDIPGXIII = tested on: SUDIPGXIII (diffuse intrinsic pontine glioma line)
How it was run: as §1

SMILES	growth inhibition (DIPGX29)	growth inhibition (DIPGX37)	growth inhibition (DIPGX7)	growth inhibition (DIPGX9)	growth inhibition (HGGX39)	growth inhibition (HGGX6)	growth inhibition (HNSC)	growth inhibition (SUDIPGIV)	growth inhibition (SUDIPGVI)	growth inhibition (SUDIPGXIII)
CC12CC3CC(C)(C1)CC(N)(C3)C2	0.0357%	-0.52%	0.741%	1.54%	1.57%	1.17%	-0.299%	0.153%	0.617%	1.06%
C[C@H](CCC(=O)O)[C@H]1CC[C@H]2[C@@H]3CC[C@@H]4C[C@H](O)CC[C@]4(C)[C@H]3CC[C@]12C	-0.532%	-0.978%	-2.9%	-2.11%	0.371%	-1.49%	-2.18%	-1.6%	-1.83%	1.26%
CNC[C@H](O)c1cccc(O)c1	0.744%	-0.539%	2.1%	0.894%	4.28%	0.958%	3.62%	0.826%	0.615%	0.446%
COc1ccc(O)cc1	-0.0157%	0.851%	0.553%	0.0566%	-0.798%	0.118%	0.201%	-3.15%	-3.4%	0.564%
[I-].[K+]	-0.931%	-0.668%	-0.00688%	-0.676%	0.215%	-4.01%	20.4%	-0.567%	-0.261%	-4.16%
C=C1/C(=C\C=C2/CCC[C@]3(C)[C@@H]([C@H](C)/C=C/[C@H](C)C(C)C)CC[C@@H]23)C[C@@H](O)C[C@@H]1O	0.433%	1.95%	5.3%	2.6%	3.71%	2.65%	3.33%	0.335%	1.4%	1.03%
Clc1ccccc1CN1CCc2sccc2C1	1.5%	3.08%	2.39%	2.4%	4.15%	0.755%	1.29%	0.722%	3.23%	1.33%
O=C(NCCO[N+](=O)[O-])c1cccnc1	-0.0278%	2.96%	1.16%	1.21%	0.669%	-4.02%	46.8%	0.797%	1.67%	-0.184%
NCCNCCNCCNCCN	1.8%	3.32%	2.9%	2.04%	2.02%	3.41%	4.1%	5.08%	4.87%	0.192%
C=C1c2c(Cl)ccc(O)c2C(=O)C2=C(O)[C@]3(O)C(=O)C(C(N)=O)=C(O)[C@@H](N(C)C)[C@@H]3[C@@H](O)[C@H]12.O=C(O)c1cc(S(=O)(=O)O)ccc1O	3.13%	1.57%	2.88%	2.29%	8.03%	6.26%	8.17%	7.96%	4.89%	3.19%
O=C(O)CCNC(=O)c1ccccc1	0.362%	2.48%	0.618%	0.575%	0.895%	0.906%	-1.4%	0.839%	1.57%	1.01%
CC(=O)OCC(=O)[C@@]1(O)CC[C@H]2[C@@H]3CCC4=CC(=O)C=C[C@]4(C)[C@@]3(Cl)[C@@H](Cl)C[C@@]21C	0.772%	1.33%	1.5%	3.59%	0.199%	-1.27%	8.39%	-2.64%	-2.25%	1.64%
Cc1oncc1C(=O)Nc1ccc(C(F)(F)F)cc1	12%	9.13%	10.1%	22.6%	24.2%	9.78%	55.7%	28.2%	1.33%	2.78%
CC(=O)OCC(=O)[C@@]12N=C(C)O[C@@H]1C[C@H]1[C@@H]3CCC4=CC(=O)C=C[C@]4(C)[C@H]3[C@@H](O)C[C@@]12C	2.06%	0.767%	0.297%	4.71%	3.17%	0.221%	1.26%	-3.7%	-1.31%	-1.39%
COc1cc(C)c(/C=C/C(C)=C/C=C/C(C)=C/C(=O)O)c(C)c1C	5.2%	-2.81%	6.14%	8.33%	7.33%	6.28%	7.89%	6.68%	4.93%	1.6%
CN1CCC(=C2c3ccccc3CCc3cccnc32)CC1	-2.68%	0.139%	0.133%	-1.74%	-1.55%	-5.77%	24.2%	-1.91%	-8.64%	1.19%
Clc1ccc(C(Cn2ccnc2)OCc2ccc(Sc3ccccc3)cc2)c(Cl)c1 (stereo not given)	2.76%	0.833%	2.5%	4.7%	11.8%	8.32%	14%	11.4%	2.82%	5.1%
CCCC(=O)O[C@]1(C(=O)COC(C)=O)CC[C@H]2[C@@H]3C[C@H](F)C4=CC(=O)C=C[C@]4(C)[C@@]3(F)[C@@H](O)C[C@@]21C	1.5%	1.44%	-0.393%	2.91%	2.12%	0.881%	-3.23%	-4.91%	-0.161%	1.12%
CCC(=O)O[C@]1(C(=O)SCF)[C@H](C)C[C@H]2[C@@H]3C[C@H](F)C4=CC(=O)C=C[C@]4(C)[C@@]3(F)[C@@H](O)C[C@@]21C	0.571%	2.49%	-1.29%	2.53%	0.688%	-0.734%	2.55%	-3.9%	-0.462%	1.22%
COc1ccc(CNc2nc(N3CCC[C@H]3CO)ncc2C(=O)NCc2ncccn2)cc1Cl	-1.4%	-6.17%	-0.329%	-0.502%	-0.964%	-0.0101%	-2.71%	-1.36%	-2.1%	-0.559%

SMILES	growth inhibition (DIPGX29)	growth inhibition (DIPGX37)	growth inhibition (DIPGX7)	growth inhibition (DIPGX9)	growth inhibition (HGGX39)	growth inhibition (HGGX6)	growth inhibition (HNSC)	growth inhibition (SUDIPGIV)	growth inhibition (SUDIPGVI)	growth inhibition (SUDIPGXIII)
C[C@@H](O)[C@H]1C(=O)N2C(C(=O)[O-])=C(SC3Cn4cnc[n+]4C3)[C@H](C)[C@H]12 (stereo not given in full)	-0.594%	-1.93%	-0.736%	0.334%	0.724%	2.31%	-1.63%	-0.792%	0.279%	1.62%
Cc1onc(-c2c(Cl)cccc2Cl)c1C(=O)N[C@@H]1C(=O)N2[C@@H]1SC(C)(C)[C@@H]2C(=O)O	1.78%	1.6%	0.879%	0.739%	2.25%	1.63%	-0.363%	1.41%	2.27%	-0.796%
C[C@@H](O)[C@H]1C(=O)N2C(C(=O)O)=C(S[C@@H]3CN[C@H](CNS(N)(=O)=O)C3)[C@H](C)[C@H]12	0.9%	-1.74%	3.79%	-0.371%	-0.0496%	-2.09%	28.8%	-1.38%	-5.58%	-1.69%
Nc1ccn([C@@H]2O[C@H](CO)[C@@H](O)C2(F)F)c(=O)n1	16.7% and 17.4%	13.6% and 13%	16.9% and 16.6%	20.2%	20.4% and 20%	13.5% and 14.1%	52.4% and 59.5%	41.6% and 46%	4.24% and 4.14%	9.89% and 11.3%
C[N+]1(C)[C@@H]2C[C@@H](OC(=O)C(O)(c3cccs3)c3cccs3)C[C@H]1[C@@H]1O[C@@H]12	-2.02%	-0.731%	-2.26%	-2.3%	-2.1%	-0.274%	-3.15%	-1.02%	-2.31%	0.889%
CC[C@H]1OC(=O)C[C@@H](O)[C@H](C)[C@@H](O[C@@H]2O[C@H](C)[C@@H](O)[C@H](N(C)C)[C@H]2O)[C@@H](CCN2C[C@H](C)C[C@H](C)C2)C[C@@H](C)C(=O)/C=C/C(C)=C/[C@@H]1CO[C@@H]1O[C@H](C)[C@@H](O)[C@@H](OC)[C@H]1OC	-3.18%	-1.96%	-0.192%	-2.36%	-3.76%	-3.98%	3.6%	-3.04%	-5.87%	1.2%
CC(C)NCC(O)COc1ccc(COCCOC(C)C)cc1 (stereo not given)	-3.23%	-0.456%	-0.461%	-0.782%	-1.74%	-3.85%	-7.27%	-3.11%	-2.42%	-1.46%
O=c1cc[nH]c(=S)[nH]1	1.29%	1.68%	2.17%	2.37%	0.218%	-1.78%	36.9%	1.67%	-6.46%	0.601%
CN1CCCC(n2nc(Cc3ccc(Cl)cc3)c3ccccc3c2=O)CC1 (stereo not given)	3.68%	2.48%	4.68%	2.54%	7.54%	3.65%	0.14%	1.76%	0.965%	2.09%
Nc1c2ccccc2nc2ccccc12	17.5%	1.87%	5.31%	20.4%	12.2%	14.7%	58.1%	14.3%	5.87%	0.896%
Cc1cn(-c2cc(NC(=O)c3ccc(C)c(Nc4nccc(-c5cccnc5)n4)c3)cc(C(F)(F)F)c2)cn1	2.27%	3.07%	4.89%	1.74%	3.66%	2.75%	4.26%	1.93%	2.31%	-2.01%
NCCCC[C@H](N[C@@H](CCc1ccccc1)C(=O)O)C(=O)N1CCC[C@H]1C(=O)O	-0.869%	-1.25%	-0.813%	-0.846%	-1.12%	1.27%	-1.56%	-0.401%	-1.38%	-4.08%
CC(C(=O)O)c1ccc2c(c1)Cc1cccnc1O2 (stereo not given)	0.469%	2.25%	2.38%	1.73%	3.25%	2.19%	2.91%	-1.77%	3.45%	-1.63%
CCn1nc(C(=O)O)c(=O)c2cc3c(cc21)OCO3	0.16%	0.624%	-0.169%	-0.854%	0.711%	1.66%	0.841%	-0.519%	-0.803%	0.089%
c1cnc2cc3c(cc2n1)[C@@H]1CNC[C@H]3C1	1.18%	-2.8%	1.78%	0.684%	0.561%	1.15%	0.349%	-0.44%	-0.35%	-1.07%
CCCCC[C@H](O)/C=C/[C@H]1[C@H](O)CC(=O)[C@@H]1CCCCCCC(=O)O	1.8%	0.835%	1.87%	1.68%	3.82%	4.44%	0.983%	2.69%	1.52%	0.878%
Cc1ccc(Nc2nccc(N(C)c3ccc4c(C)n(C)nc4c3)n2)cc1S(N)(=O)=O	3.74% and 7.46%	4.99% and 1.63%	5% and 10.4%	3.67% and 7.92%	6.65% and 10.2%	5.31% and 11.1%	4.18% and 9.11%	4.44% and 6.85%	5.08% and 5.8%	3.27% and 1.33%
CC1(C)O[C@@H]2C[C@H]3[C@@H]4CCC5=CC(=O)C=C[C@]5(C)[C@@]4(F)[C@@H](O)C[C@]3(C)[C@]2(C(=O)CO)O1	1.92%	0.771%	-0.242%	4.15%	2.88%	0.928%	-2.22%	-0.618%	1.71%	0.942%
Nc1c(CC(=O)O)cccc1C(=O)c1ccccc1	-1.69%	-2.54%	-0.79%	-0.667%	-0.264%	-1.13%	-2.43%	-5.49%	-5.35%	1.21%
CC[C@H](C)[C@H](N)C1=N[C@H](C(=O)N[C@@H](CC(C)C)C(=O)N[C@H](CCC(=O)O)C(=O)N[C@H](C(=O)N[C@H]2CCCCNC(=O)[C@H](CC(N)=O)NC(=O)[C@@H](CC(=O)O)NC(=O)[C@H](Cc3cnc[nH]3)NC(=O)[C@@H](Cc3ccccc3)NC(=O)[C@H]([C@@H](C)CC)NC(=O)[C@@H](CCCN)NC2=O)[C@@H](C)CC)CS1	0.716%	-3.59%	2.09%	-0.221%	2.77%	-1.08%	1.3%	0.589%	-1.54%	-1.26%
